Laboratory results reported in PubChem BioAssay (NCATS).
Results filed as inconclusive are left out. A number with no mark means an inactive call. Activity calls are given as the source filed them. The call rests on the fitted dose curve; in most records, active means well fitted inhibition curve with a large enough effect; inconclusive means small, poorly fitted or top-dose-only effect; inactive means flat fitted curve, though single readings scatter. *1 amine or outer side, *2 acyl side, *3 side chain or, on linkers, in order; H or OH if unused. Where a SMILES comes first, the peptide text is derived from it. [ ]: non-standard residue; d: D form. X13 = O=C(C(CC(O)CO)O[*:1])[*:2]; NMeV = CN[CH](C(=O)O)C(C)C; NMeA = CN[CH](C)C(=O)O; βAla = NCCC(=O)O

System: HEK293
Test: Cytotoxic Profiling of Annotated Libraries Using Quantitative High-Throughput Screening (AID 1296008); further: nearly all actives have a fitted effect of over 60% in size
Conditions: Five cell lines viability, CellTiter-Glo ATP luminescence, 48-72 h; max response: stronger effect = lower value
Summary of the method: (§1)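 Cells exposed to compounds for 48 or 72 hr at 37 degrees Celsius. Viability read as ATP-coupled luminescence with CellTiter-Glo after 10 min at room temperature.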
On the % scale 0 is the no-effect control and ±100 the full control effect.

Row | Compound | max response
1 | C=C1CCC2C(C)(C(=O)O)CCCC2(C)C1CC/C(C)=C\CO (stereo not drawn) | -6.37%
2 | C=CC(C)(O)C1CC2C3(C)CCCC(C)(C)C3C(O)C(O)C2(C)O1 (stereo not drawn) | 3.38%
3 | CC(C)(O)C1CCC2(C)CCCC(C)(O)C2C1 (stereo not drawn) | 2.93%
4 | CC(=O)O[C@H]1C[C@@]2(C)[C@@H](CC[C@H]3[C@@]4(C)C=CC(=O)[C@@H](C)[C@@H]4[C@H](OC(C)=O)C(=O)[C@@]32C)/C1=C(\CCC=C(C)C)C(=O)O | -0.998%
5 | COC(=O)C(Cc1ccccc1)NC(=O)c1ccccc1 (stereo not drawn) | -8.19%

System: HaCat
Test: as above
Conditions: Five cell lines viability, CellTiter-Glo ATP luminescence, 48-72 h; max response: stronger effect = lower value
Summary of the method: as §1

Row | Compound | outcome
6 | CC(=O)O[C@@H]1[C@H](O[C@@H]2O[C@H](CO)[C@@H](O)[C@H](O)[C@H]2O)[C@@H](O[C@@H]2O[C@@H](C)[C@H](O)[C@@H](O[C@@H]3O[C@H](CO)[C@@H](O)[C@H](O)[C@H]3O)[C@H]2O)[C@H](OC(=O)[C@]23CCC(C)(C)C[C@H]2C2=CCC4[C@@]5(C)C[C@H](O)[C@H](O[C@@H]6O[C@H](C(=O)O)[C@@H](O)[C@H](O)[C@H]6O)[C@@](C)(C(=O)O)C5CC[C@@]4(C)[C@]2(C)CC3)O[C@@H]1C (stereo partly drawn) | inactive
7 | CC(=O)OCC1OC(O[C@H]2CC[C@@]3(C)C(CC[C@]4(C)C3CC=C3[C@@H]5CC(C)(C)CC[C@]5(C(=O)O)CC[C@]34C)[C@]2(C)CO)C(O)C(O)C1OC1OC(C)C(O)C(OC2OCC(O)C(O)C2O)C1O (stereo partly drawn) | inactive
8 | CC1=C[C@@H]2[C@H]3[C@@H]4O[C@@](C)(CC[C@H]4O)[C@H]3CC(=O)[C@]23C(=O)N[C@@H](CC(C)C)[C@@H]3[C@@H]1C | inactive
9 | COc1cccc(CN(C(=O)CC(C)(C)C)C2CC(C(=O)N3CCNCC3)N(Cc3ccc4c(c3)OCO4)C2)c1 (stereo not drawn) | inactive
10 | C/C=C/C=C/C(O)=C1/C(=O)[C@]2(C)C3/C(=C(O)/C=C/C=C/C)C(=O)C4(C)C1[C@]1(C)O[C@@]4(O)[C@@]3(C)O[C@@]12O | inactive
11 | OC[C@H]1O[C@@H](OCCc2ccccc2)[C@H](O)[C@@H](O)[C@@H]1O | inactive
12 | CCC(C)C(N)C(=O)NCCN1CCOCC1 (stereo not drawn) | inactive
13 | CC1CC2(O)OC(=O)C3=C2C(CCC3)[C@@]12C[C@@H](c1ccoc1)OC2=O (stereo partly drawn) | inactive
14 | Cc1nc2ccccc2c(-c2ccc3c4c(ccnc24)CCO3)c1[C@H](OC(C)(C)C)C(=O)O | inactive
15 | NC[C@H]1CCC[C@@H](CNC(=O)[C@@H](Cc2c[nH]c3ccccc23)NC(=O)N2CCC3(C=Cc4ccccc43)CC2)C1 | inactive
16 | CCC(C)/C=C(C)/C=C/C1=CC2=C(Cl)C(=O)C(C)(OC(C)=O)C(=O)C2=CN1C(CCC(=O)O)C(=O)O (stereo not drawn) | inactive
17 | CC(C)C1NC(=O)C2CCCN2C1=O (stereo not drawn) | inactive
18 | C=CC1(C)CC2CCC3C(C)(C(=O)O)CCCC3(C)C2=CC1=O (stereo not drawn) | inactive
19 | CC(C)C1(O)C=C2C(=O)CC3C(C)(C(=O)O)CCCC3(C)C2CC1 (stereo not drawn) | inactive
20 | COc1cccc(C)c1C(=O)O[C@@H]1C[C@H](O[C@H]2[C@H](O)C[C@H](O[C@@H]3CCC[C@H]4[C@H]3C=C[C@@H]3CCCC/C=C/[C@H]5C=C(C(=O)O)[C@@H](C)C[C@@]56OC(=O)C(=C6O)OC(=O)[C@@]34C)O[C@@H]2C)O[C@H](C)[C@H]1O | inactive
21 | C=C(C(=O)OC)[C@]12O[C@@](C)(CC[C@@]3(O)/C(=C\C)C(=O)O[C@]3(C)C[C@@H]1OC(=O)C(CO)CN1CCCC1C(=O)O)CC2=O (stereo partly drawn) | inactive
22 | COC(=O)C1=CO[C@@H](O[C@@H]2O[C@H](CO)[C@@H](O)[C@H](O)[C@H]2O)[C@@H]2[C@@H](CO)[C@@H](O)C(O)[C@H]12 (stereo partly drawn) | inactive
23 | O=C(O)c1cc(O[C@@H]2O[C@H](CO)[C@@H](O)[C@H](O)[C@H]2O)ccc1O | inactive
24 | C=C(CC/C=C(\C)C(=O)O)C1(O)CC=C(C)CC1 (stereo not drawn) | inactive
25 | CC(C)=CCc1cc(O[C@@H]2O[C@H](CO[C@@H]3OC[C@](O)(CO)[C@H]3O)[C@@H](O)[C@H](O)[C@H]2O)ccc1O | inactive
26 | C=C1CCC2C(C)(C)CCC[C@]2(C)[C@H]1CC/C(C)=C/C(=O)O (stereo partly drawn) | inactive
27 | CCC(C)C1NC(=O)C2CCCN2C(=O)C(CC(O)CO)OC(=O)CCNC(=O)C(C)N(C)C(=O)C(C(C)C)N(C)C1=O (stereo not drawn) (cyclo([X13]PI[NMeV][NMeA][βAla]); configuration not given here) | inactive
28 | Cc1cc(-c2nncc3c(C(C)(C)C)c(OCc4ncnn4C)nn23)no1 | inactive
